From PubChem BioAssay
EBV LMP1 NFkB = EBV LMP1-driven NF-kappaB luciferase reporter inhibitors, primary screen, cell-based, luminescence, single point. LMP1-induced NF-kappaB luciferase reporter cells. inhibition, % at 12.5 µM. actives 0.69% (n = 350,000). AID 504558, 2011; in the data active means inhibition above about 41%; inconclusive means no clear call, values can overlap the other calls
TRPM1 prom inh = inhibitors of MITF-dependent TRPM1 promoter reporter, primary screen, cell-based, SK-MEL-5, single point, luciferase; SK-MEL-5 TRPM1 promoter luciferase, 24 h; inhibition, % at 12.5 µM; actives 0.83% (n = 330,000);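 active means mean inhibition across replicates of 60% or more, whatever share of single replicates reaches that level; inconclusive means some that reach 60%, reason not given; inactive means mean inhibition across replicates below 60%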
CF NFkB block = inhibitors of PAF-induced NF-kB signaling, primary screen, cell-based, GFP fluorescence, uHTS. KKLEB NF-kB-GFP reporter, GFP fluorescence overnight. actives 0.86% (n = 360,000). inhibition, % at 5 µM. AID 588850, 2011;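 active means at least 50% inhibition at 5 µM, scaled per plate between neutral and stimulator controls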;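 further: PAF is a Pseudomonas aeruginosa culture filtrate used as stimulus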
KKLEB tox = cytotoxicity in KKLEB CF airway cells, primary screen, cytotoxicity control for CF NF-kB inhibitor project, cell-based, uHTS, fluorescence assay plates; actives 0.36% (n = 360,000); KKLEB CF airway cells viability, ATPlite luminescence, overnight; hits give low values; cells stimulated with P. aeruginosa culture filtrate; activity change (cytotoxicity), % at 5 µM;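 active means corrected activity change at or below -50% at 5 µM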
Shn3 3UTR inh = reduction of Shn3 3'UTR firefly luciferase signal, primary screen, Schnurri-3 inhibitor project, cell-based, Clone20 osteoblasts, set 2. inhibition, % at 12.5 µM. Clone20 osteoblast Shn3 3'UTR firefly luciferase, 24 h. actives 0.52% (n = 360,000);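 active means mean inhibition of at least 75% with every replicate also reaching 75%; inconclusive means mean inhibition at least 75% but some replicate below; inactive means mean inhibition below 75%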
Peg3 prom inh-1 = Peg3 promoter-driven luciferase inhibitors, primary screen, cell-based, HeLa, luciferase luminescence | AID 588405, 2011 | inhibition, % at 20 µM | actives 1.7% (n = 360,000) | HeLa PEG-Prom luciferase reporter, overnight;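 active means inhibition of at least 50% at 20 µM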
Peg3 prom inh-2 = Peg3 promoter reporter inhibitors, retest, confirmation, cell-based, HeLa, luciferase reporter, single concentration; shares compounds with Peg3 prom inh-1; HeLa PEG-Prom luciferase reporter, luminescence, overnight; inhibition, % at 20 µM; actives 84% (n = 1,300); AID 602417, 2012;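 active means at 20 µM dose, 40% or more inhibition averaged across four replicates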
A number is an active result; - = inactive; ? = inconclusive; . = no result shown. In the library only some 2.9% were active in any assay of this set; here they are far more common.

SMILES | EBV LMP1 NFkB | TRPM1 prom inh | CF NFkB block | KKLEB tox | Shn3 3UTR inh | Peg3 prom inh-1 | Peg3 prom inh-2
CN(C)c1ccc(N=Nc2ccc(C(=O)O)cc2)cc1 | - | 66 | - | - | - | 65 | -
O=C(O)c1ccc(Nc2nc3c(s2)CCCC3)cc1 | - | 64 | - | - | - | 67 | 54
Cc1noc(C)c1S(=O)(=O)N(C)C[C@H]1OCc2cnnn2CCCC(=O)N([C@H](C)CO)C[C@H]1C | - | . | - | - | - | - | .
N#Cc1cc2c(nc1SC1CC(=O)N(c3ccccc3)C1=O)CCC2 (centres undefined) | 52 | 65 | - | - | - | 57 | 59
Cc1ccc(-c2nc(-c3ccccn3)no2)cc1 | 88 | 90 | - | -73 | 92 | 96 | 89
COC1=C(Br)C(=O)c2ncccc2C1=O | - | 65.0 | - | - | - | 100.5 | 99.2
COc1ccc(C23CC4CC(CC(C4)C2)C3)cc1C(=O)NCCN(C)C | - | - | - | - | - | 51 | 75
c1ccc(-c2nc(-c3ccccn3)no2)cc1 | 41 | - | - | - | - | 76 | 46
COc1ccccc1CCNC(=O)c1cc(-c2ccncc2)nc2ccc(Br)cc12 | - | - | - | - | - | 59.8 | -
O=C(NCC1(N2CCCCC2)CCCCC1)c1ccc(NS(=O)(=O)c2ccccc2)cc1 | - | - | - | - | - | - | .
CNS(=O)(=O)c1ccc(CNC[C@H]2O[C@@H](n3cc(C)c(=O)[nH]c3=O)C[C@@H]2O)cc1 | - | . | - | - | - | - | .
COc1cc(C2C(C#N)=C(N)Oc3cc(O)ccc32)cc(OC)c1OC (centres undefined) | - | - | - | - | - | - | .
Cc1cccc(NC(=O)c2oc3ccc(S(=O)(=O)N4CCOCC4)cc3c2C)c1C | - | - | - | - | - | 54 | 56
O=C(Nc1cccnc1)c1ccc(CN2CCc3ccccc3C2)cc1 | - | - | - | - | - | - | .
Cc1cc2c(cc1C)CSC(c1ccc3ccccc3c1O)SC2 | - | - | - | - | - | - | .
COCCNC(=O)C1CCCN(Cc2cccc(C#N)c2)CC1 (centres undefined) | . | . | - | - | - | - | .
Clc1ccc(C(c2cccs2)N2CCNCC2)cc1 (centres undefined) | - | . | - | - | - | - | .
N#C/C(=C\c1cccc([N+](=O)[O-])c1)C(=O)NCc1ccc(Cl)cc1 | - | - | - | - | - | 111 | 96
O=C(c1ccc(-n2cccn2)cc1)N1CCc2c([nH]c3ccccc23)C1c1ccccn1 (centres undefined) | - | - | - | - | . | - | .
CC(C)CC(N)c1csc(NC(=O)Nc2ccccc2C(C)(C)C)n1 (centres undefined) | . | . | - | - | - | 67 | 91
Cc1ccc(-c2nc3ncccc3o2)cc1NC(=O)Cc1ccc(Cl)cc1 | - | - | - | - | - | 51 | -
NS(=O)(=O)c1cccc(NC(=O)CCN2C(=O)C3CCCCC3C2=O)c1 (centres undefined) | - | - | - | - | - | - | .
N#Cc1c(NC(=O)CSC2=NCCS2)sc2c1CCCC2 | - | - | - | - | - | - | .
COc1ccc(N(Cc2cc3cc(OC)ccc3[nH]c2=O)S(=O)(=O)c2ccc(NC(C)=O)cc2)cc1 | - | - | 80 | -101 | - | 62 | 61
COc1ccc(NC(=O)c2cc3c(Cl)nc4ccccc4c3s2)c(OC)c1 | - | - | - | - | - | 52 | -
SMILES | EBV LMP1 NFkB | TRPM1 prom inh | CF NFkB block | KKLEB tox | Shn3 3UTR inh | Peg3 prom inh-1 | Peg3 prom inh-2
CC(C)CNC(=O)C1(C)CCCN1C(=O)C(C)(C)Oc1ccc(Cl)cc1 (centres undefined) | . | . | - | - | - | - | .
CC1(C(=O)NC2CCCC2)CCC(=O)N1CCOc1ccccc1 (centres undefined) | . | . | - | - | - | - | .
CCC(C)Sc1ccc(-c2nc3cc(C)ccn3c2NC2CCCCC2)cc1 (centres undefined) | - | - | - | - | - | - | .
Nc1ccn(C(C=O)CC(C=O)CO)c(=O)n1 (centres undefined) | . | . | - | - | - | - | .
COc1ccc(CCNC(=O)c2ccc3c(c2)OCCO3)cc1 | - | - | - | - | - | - | .
CCOC(=O)/C(=C\c1ccccc1)C(=O)CCN1CCOCC1 | - | 84.3 | - | - | - | 96.7 | 85.7
Brc1ccccc1-c1nnc2sc(Cc3ccccc3)nn12 | - | - | - | - | - | - | .
Cc1c(C#N)c(N)nc2c3c(sc12)NC(=O)CC3c1ccc(Cl)cc1 (centres undefined) | - | - | - | - | - | 68 | 48
Cc1c(C(=O)N2CCN(c3ccccn3)CC2)sc2ncnc(N3CCOCC3)c12 | - | - | - | - | - | - | .
CCOc1ccc(Cl)cc1-c1cc(C(=O)NC2CCCCC2)[nH]n1 | . | . | - | - | - | - | .
COc1ccc(/C=N/NC(=O)CC#N)cc1Oc1nc(Cl)ncc1F | - | - | - | - | - | - | .
COc1ccc(NC(=O)N(Cc2cc3cc(C)ccc3[nH]c2=O)CC2CCCO2)cc1 (centres undefined) | - | - | - | - | - | - | .
O=S(=O)(c1ccc(Br)cc1)N1CCN(c2cc(-c3ccccc3)nc3ncnn23)CC1 | - | - | - | - | - | - | .
Cc1ccc2nc(-c3ccncc3)cc(C(=O)NCc3ccccc3F)c2c1 | - | - | - | - | - | - | .
CCCC(=O)N1CCCC(c2cc(C(=O)Nc3ccccc3)no2)C1 (centres undefined) | . | . | - | - | - | 54 | 47
O[C@H]1CN(CC2CCCCC2)[C@@H](c2ccccc2)C[C@@H]1n1cc(C2CC2)nn1 | - | . | - | - | - | - | .
Cc1ccc(S(=O)(=O)N2c3ccccc3OCC2c2ccccc2)cc1 (centres undefined) | - | - | - | - | - | - | .
COc1ccc(NC(=O)N(C)C[C@@H]2OCc3cn(nn3)CCCC(=O)N([C@@H](C)CO)C[C@H]2C)cc1 | - | . | - | - | - | - | .
O=C(Cn1ncc(Cl)c(Cl)c1=O)N1CCN(Cc2ccccc2)CC1 | 88.4 | 98.5 | 88.2 | -67.8 | - | 103.1 | 94.7
c1cncc(-c2nc(NCC3COc4ccccc4O3)c3ccccc3n2)c1 (centres undefined) | - | - | - | - | - | 58.4 | 68.3
Cc1cccc(NC(=O)CCN2CCN(C)CC2)c1 | - | - | - | - | - | - | .
CCCOc1cccc(-c2cc(C(=O)N/N=C/c3cccnc3)c3ccccc3n2)c1 | . | - | - | - | - | - | .
